Consider 34 molecules from PubChem BioAssay (Tox21).

Structures are written as SMILES. Records with an inconclusive call do not appear. Entries that show only a call come without a potency. Active and inactive are the calls of the source. Calls follow the shape of the dose curve; as a rule, active = well fitted curve in the direction sought with a large enough effect in the repeat runs; inconclusive = weak or mixed curves; inactive = no such curve, though single readings can be large; an effect the other way counts as inactive or inconclusive.
Potency is read from the fitted curve at half-maximal effect.

One assay is described as follows: qHTS assay to identify small molecule agonists of the sonic hedgehog signaling (Shh) pathway - cell viability counter screen (AID 1259366). Also: nearly all actives have a fitted effect of over 50% in size. The note with it: NIH/3T3 Gli1-Luc viability, CellTiter-Fluor, 24 h; series mostly up to 92.4 µM. The method, boiled down: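 CellTiter-Fluor fluorescence read-out, 1 hr at 37C, added after 23hr compound exposure. Cells: 3T3 Gli1-Luc, an NIH/3T3 clone with stably integrated Gli1-Luc reporter, plated 4hr before compound.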
A general note: Quantitative high-throughput screening tests each substance at several concentrations.
Regarding `CNC(=O)Oc1ccc(N(C)C)c(C)c1`, the Potency result was “inactive”.
The same measure, in the same setting: as for `CCC1(c2ccccc2)C(=O)NC(=O)NC1=O`, the entry is “inactive”; as for `COC(=O)c1ccccc1S(=O)(=O)NC(=O)Nc1nc(C)cc(C)n1`, “inactive”; as for `COc1cc(OC)nc(NC(=O)NS(=O)(=O)c2ncccc2C(=O)N(C)C)n1`, “inactive”.
For `ClCC(Cl)Cl`, the Potency result is “inactive”.
On to `Clc1cccc(N2CCNCC2)c1`, for which the Potency entry was “inactive”.
The same measure, in the same setting: as for `O=C1CN2CCOC2(c2ccccc2Cl)c2cc(Cl)ccc2N1` (stereo not given), the entry is “inactive”; as for `CCOP(=O)(N=C1SCCS1)OCC`, “inactive”; as for `N#CC(CCc1ccc(Cl)cc1)(Cn1cncn1)c1ccccc1` (stereo not given), 48.6 µM (active).
With `COc1cccc2c1cc([N+](=O)[O-])c1c(C(=O)O)cc3c(c12)OCO3`, the Potency is 12.2 µM (active).
As to `CC(C)(C)C(=O)C(Oc1ccc(Cl)cc1)n1cncn1` (stereo not given), the Potency entry is “inactive”.
For `CC(=O)CC(c1ccc(Cl)cc1)c1c(O)c2ccccc2oc1=O` (stereo not given), the Potency result is “inactive”.
Still for that read-out and setting: as for `CC(=O)C(Cl)Cl`, the entry is “inactive”.
For `ClC(Cl)C(Cl)Cl`, the Potency entry is “inactive”.
Consider `COc1cc(OC)nc(Sc2cccc(Cl)c2C(=O)O)n1`, for which the Potency entry was “inactive”.
On to `COc1cc(OC)nc(NC(=O)NS(=O)(=O)c2ncccc2OCC(F)(F)F)n1`, for which the Potency result was “inactive”.
On to `[O]=[Cd]`, for which the Potency result is “inactive”.
Regarding `N#CCNCC#N`, the Potency result was “inactive”.
On the same count and under the same terms, as for `CCCSC(=O)Cl`, the entry is “inactive”; as for `CCC(Cl)[N+](=O)[O-]` (stereo not given), “inactive”; as for `O=[N+]([O-])c1cc(Cl)c(Cl)c(Cl)c1`, “inactive”.
For `Nc1cc2c3c(c1)C(c1ccccc1)=N[C@@H](NC(=O)c1cccnc1)C(=O)N3CC2`, the Potency entry is “inactive”.
For the molecule `CC(C)NCC(O)c1ccc(N)c(C#N)c1` (stereo not given), the Potency result was “inactive”.
The same measure, in the same setting: as for `Cc1cc(C)nc(Nc2ccccc2)n1`, the entry is “inactive”; as for `C(CCOCC1CO1)COCC1CO1` (stereo not given), “inactive”.
For `Cc1ncsc1CCCl`, the Potency result was “inactive”.
Consider `CNC(=O)Oc1cccc(C(C)C)c1`, for which the Potency result was “inactive”.
On to `N#Cc1ccncc1`, for which the Potency entry was “inactive”.
`CCC(C)n1c(=O)[nH]c(C)c(Br)c1=O` (stereo not given): the Potency result is “inactive”.
`Fc1ccc(C2(Cn3cncn3)OC2c2ccccc2Cl)cc1` (stereo not given): the Potency entry was “inactive”.
The same measure, in the same setting: as for `O=C(Oc1ccc(Br)cc1)N1CCN2CCC1CC2`, the entry is “inactive”; as for `CCOP(=S)(OCC)Oc1nc(Cl)n(C(C)C)n1`, “inactive”.
Take `CC(=O)CCc1ccc2c(c1)OCO2`: the Potency entry was “inactive”.

The nature of a further assay: qHTS assay to identify small molecule antagonists of the sonic hedgehog signaling (Shh) pathway - cell viability counter screen (AID 1259367). Also: nearly all actives have a fitted effect of over 55% in size. The note with it: NIH/3T3 Gli1-Luc viability, CellTiter-Fluor, 24 h; series mostly up to 92.4 µM. Summed up: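 Fluorescence read-out (CellTiter-Fluor, 1 hr at 37C) taken after 23 hr compound treatment of 3T3 Gli1-Luc cells stimulated with conditioned medium. Cells were seeded at 2,000 per well and pre-incubated 4 hr.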
`CNC(=O)Oc1ccc(N(C)C)c(C)c1`: the Potency result is “inactive”.
`CCC1(c2ccccc2)C(=O)NC(=O)NC1=O`: the Potency result was “inactive”.
Still for that read-out and setting: as for `COC(=O)c1ccccc1S(=O)(=O)NC(=O)Nc1nc(C)cc(C)n1`, the entry is “inactive”.
Take `COc1cc(OC)nc(NC(=O)NS(=O)(=O)c2ncccc2C(=O)N(C)C)n1`: the Potency entry was “inactive”.
Still for that read-out and setting: as for `ClCC(Cl)Cl`, the entry is “inactive”.
`Clc1cccc(N2CCNCC2)c1`: the Potency result is “inactive”.
Regarding `CCS(=O)(=O)CCSP(=O)(OC)OC`, the Potency result was “inactive”.
Turning to `O=C1CN2CCOC2(c2ccccc2Cl)c2cc(Cl)ccc2N1` (stereo not given), the Potency entry was “inactive”.
Consider `CCOP(=O)(N=C1SCCS1)OCC`, for which the Potency entry was “inactive”.
For `N#CC(CCc1ccc(Cl)cc1)(Cn1cncn1)c1ccccc1` (stereo not given), the Potency is 27.3 µM (active).
As to `CC(C)(C)C(=O)C(Oc1ccc(Cl)cc1)n1cncn1` (stereo not given), the Potency result is “inactive”.
As for `CC(=O)C(Cl)Cl`, the Potency result was “inactive”.
The same measure, in the same setting: as for `ClC(Cl)C(Cl)Cl`, the entry is “inactive”; as for `COc1cc(OC)nc(Sc2cccc(Cl)c2C(=O)O)n1`, “inactive”; as for `COc1cc(OC)nc(NC(=O)NS(=O)(=O)c2ncccc2OCC(F)(F)F)n1`, “inactive”.
`[O]=[Cd]`: the Potency result is “inactive”.
Consider `N#CCNCC#N`, for which the Potency entry was “inactive”.
On to `CCCSC(=O)Cl`, for which the Potency result is “inactive”.
With `CCC(Cl)[N+](=O)[O-]` (stereo not given), the Potency result is “inactive”.
In the case of `O=[N+]([O-])c1cc(Cl)c(Cl)c(Cl)c1`, the Potency entry is “inactive”.
Regarding `Nc1cc2c3c(c1)C(c1ccccc1)=N[C@@H](NC(=O)c1cccnc1)C(=O)N3CC2`, the Potency result was “inactive”.
Regarding `CC(C)NCC(O)c1ccc(N)c(C#N)c1` (stereo not given), the Potency result is “inactive”.
As to `Cc1cc(C)nc(Nc2ccccc2)n1`, the Potency result is “inactive”.
Regarding `C(CCOCC1CO1)COCC1CO1` (stereo not given), the Potency result was “inactive”.
As for `Cc1ncsc1CCCl`, the Potency entry was “inactive”.
Regarding `CNC(=O)Oc1cccc(C(C)C)c1`, the Potency entry is “inactive”.
As for `N#Cc1ccncc1`, the Potency result was “inactive”.
For `CCC(C)n1c(=O)[nH]c(C)c(Br)c1=O` (stereo not given), the Potency result was “inactive”.
`Fc1ccc(C2(Cn3cncn3)OC2c2ccccc2Cl)cc1` (stereo not given): the Potency result is “inactive”.
Still for that read-out and setting: as for `O=C(Oc1ccc(Br)cc1)N1CCN2CCC1CC2`, the entry is “inactive”; as for `CCOP(=S)(OCC)Oc1nc(Cl)n(C(C)C)n1`, “inactive”; as for `CC(=O)CCc1ccc2c(c1)OCO2`, “inactive”.
